The source made the active and inactive calls. Rule for the calls: active = hit-call score of the fitted dose curve at least 0.9, where 1 is the maximum; inactive = score below 0.9.

This assay can be described thus: BSK_3C_Vis: BioMAP Diversity Plus: 3C Assay for Morphology Visualization (AID 2283025).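 Note: fitted both ways so gain or loss versus DMSO counts.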 Particulars: primary human endothelial cells (HUVEC). The protocol: BSK_3C is a cell-based, multiplexed-readout assay that uses umbilical vein endothelium, a human vascular primary cell, with measurements taken at 24 hours after chemical dosing in a 96-well plate.BSK_3C_Vis is an assay component measured in the BSK_3C assay. It measures NA related to cell morphology using light microscopy technology.Data from the assay component BSK_3C_Vis was analyzed into 1 assay endpoint. This assay endpoint, BSK_3C_Vis, was analyzed with bidirectional fitting relative to DMSO as the negative control and baseline of activity. Using a type of morphology reporter, gain or loss-of-signal activity can be used to understand changes in the background control. Furthermore, this assay endpoint can be referred to as a secondary readout, because this assay has produced multiple assay endpoints where this one serves a background control function. To generalize the intended target to other relatable targets, this assay endpoint is annotated to the cell morphology intended target family, where the subfamily is cell conformation.
The levels of cell surface (or secreted, indicated by the prefix "s") biomarker endpoints were measured by ELISA. Overt cytotoxicity to cells in confluent adherent cultures (all systems other than the BT system) was assessed by measuring total protein levels using sulforhodamine B (SRB) staining in parallel cultures at the time of biomarker measurements, indicated as SRB endpoints. For proliferation assays for adherent cell types, individual cell types are cultured at sub-confluence and relative cell numbers quantified by SRB staining at time points optimized for each system (48 h: 3C and CASM3C systems; 72 h: BT and HDF3CGF systems; 96 h: SAg system). SRB was performed by staining cells with 0.1% SRB after fixation with 10% TCA and reading wells at 560 nm.Viability and proliferation of PBMC (T cells) was quantified by Alamar Blue reduction for the SAg and BT systems. For PBMC viability (referred to as PBMC Cytotoxicity within the assay endpoint names), cells were plated (75,000/well in a 96-well plate) and then chemical samples added for 1 h before addition of activators, SEB and TSST-1 (20 ng/mL final concentration each). Cells were incubated for 90 h. Then, Alamar Blue (20 uL/well) (Invitrogen, Cat DAL1100) was added for 6 h, and the plates were read with a fluorescence microplate reader at 546/580 nm (excitation/emission). For PBMC proliferation, cells were plated and activated as above but incubated for only 16 h prior to addition of Alamar Blue. Plates were read after 6 h.
With `Brc1nc2ccccc2s1`, the outcome was inactive. With `Cc1ccc(O)c(-n2nc3ccccc3n2)c1`, the result was inactive. The term AC50 denotes the concentration at which the activity in the assay is half-maximal. With `O=C1C=CC(=O)N1c1ccc(Cc2ccc(N3C(=O)C=CC3=O)cc2)cc1`, the AC50 is 5.63 µM (active). With `CCN(CC)c1ccc2c(c1)Oc1cc(N(CC)CC)ccc1C21OC(=O)c2ccccc21`, the AC50 is 19.9 µM (active). Regarding `Nc1cc([N+](=O)[O-])cc(Cl)c1O`, the outcome was inactive. Take `CCN(CC)c1ccc(C=O)cc1`: the outcome was inactive. For `Cc1cc(C)c(O)c(C(C)(C)C)c1`, the AC50 is 14.9 µM (active). As for `O=C=NCc1cccc(CN=C=O)c1`, the result was inactive. With `CCN(CC)c1ccc(N=Nc2ccccc2)cc1`, the AC50 is 8.8 µM (active). For `O=C=Nc1cccc2c(N=C=O)cccc12`, the result was inactive. For `O=C1c2c(O)ccc(Nc3ccc(CCO)cc3)c2C(=O)c2c([N+](=O)[O-])ccc(O)c21`, the half-maximal activity concentration (AC50) is 15.4 µM (active). On the same count and under the same terms, in the case of `Cc1ccc(S(=O)(=O)C(I)I)cc1` it was 1.85 µM (active). With `CCOC(C=C(C)CCC=C(C)C)OCC`, the AC50 was 37.1 µM (active). On to `CC(C)(C)c1cc(CCC(=O)NCCCCCCNC(=O)CCc2cc(C(C)(C)C)c(O)c(C(C)(C)C)c2)cc(C(C)(C)C)c1O`, for which the AC50 is 3.25 µM (active). Turning to `CCN(CC)c1ccc(C=O)c(O)c1`, the outcome was inactive. `O=C(c1ccccc1)c1ccc(O)cc1O`: the result was inactive. `Cc1cnccn1`: the result was inactive. Consider `CC(C)CCCC(C)CCO` (stereo unspecified), for which the concentration at half-maximal activity (AC50) was 39.6 µM (active).

`C[C@]12CC[C@H]3C(=CCc4cc(O)ccc43)[C@@H]1CCC2=O`: the outcome was inactive. As for `CC1=CC2C3C=CC(C3)C2C1C` (stereo unspecified), the outcome was inactive. As for `Cc1cc(O)c(C(C)(C)C)cc1C(C)(C)C`, the half-maximal activity concentration (AC50) is 12.5 µM (active).

Values taken from PubChem BioAssay (EPA / NIEHS).
